# Bioassay records: PubChem BioAssay, National Center for Advancing Translational Sciences (NCATS)
# A selection: hits, their analogues and other compounds. The true share with any hit is near 2.8%.
# TGFb SMAD3 inh – blocks TGF-b signaling | Potency, µM (doses to about 46.1 µM), inactives show top-dose activity, negative = inhibition, actives largely listed as inhibitors | AID 588855 | HepG2 CAGA-GFP TGF-b/SMAD3 reporter, GFP fluorescence, 18 h; TGF-beta stimulated, 500 pg/mL final | actives 1.2% (n = 410,000); also: % is scaled to controls: 0 for no effect and ±100 for the full control effect; nearly all actives have a fitted effect of over 65% in size
#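 HEPG2 CAGA-GFP reporter cells (1000/well, DMEM with 1% FBS) received compounds, then recombinant TGF-beta at 500 pg/mL final for 18 hours at 37 degrees C. Per-cell GFP summed per well was normalised to unstimulated and stimulated DMSO controls before curve fitting.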
# ATXN2 expr inh – inhibitors of ATXN2 expression | HEK-293 ATXN2-luciferase reporter, luminescence, 24 h | Potency, µM (titrated, usually from 57 µM), for inactives: top-dose activity change, negative = inhibition, usual class: inhibitors | actives 0.72% (n = 360,000) | AID 1745845; also: % is scaled to controls: 0 for no effect and ±100 for the full control effect; nearly all actives have a fitted effect of over 55% in size
#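 ATXN2-luciferase reporter cells (luciferase flanked by upstream and downstream ATXN2 gene portions) were treated 24 h at 37 °C with compounds at up to 57 uM. SteadyGlo luminescence gave expression; GF-AFC fluorescence gave viability.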
# HTT cytoprotect – cytoprotection in Huntington HTT-Q103 PC12 cell model; PC12 HTT-Q103 induced, cytoprotection, ATP luminescence, 40 h; Potency, µM (doses to about 56.4 µM), for the others: cytoprotection (ATP increase), hits mostly activators; actives 0.14% (n = 230,000); AID 1471; also: % of control where 0% means no effect; nearly all actives have a fitted effect of over 45% in size
#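 PC12 cells stably carrying ecdysone-inducible Htt exon 1 (Q103)–GFP were induced with 100 nM tebufenozide (final) alongside library compounds in a dose series. Cytoprotection was scored as retained ATP by ATPlite luminescence.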
# ATXN viability – reduces viability in counter-screen for ATXN expression inhibitors; Potency, µM (highest dose often 56.7 µM), actives largely listed as cytotoxic; S2 cells (HEK-293 line with an ATXN2-luciferase reporter) viability, CellTiter-Fluor protease fluorescence, 24 h; AID 651635; actives 0.49% (n = 400,000); also: nearly all actives have a fitted effect of over 40% in size
# HepG2 viability – counter-screen for TGF-b inhibitors: cytotoxicity in HepG2 cells; Potency, µM (top dose mostly 46.1 µM), for the others: at the highest dose activity change, negative = cytotoxicity, most hits filed as cytotoxic; actives 0.76% (n = 410,000); HepG2 CAGA-GFP viability, ATP luminescence, 18 h
#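 CellTiter-Glo luminescence gave cytotoxicity after 18 hours at 37 degrees C. The cells were HepG2 CAGA-GFP in 1% FBS DMEM, stimulated with 500 pg/mL TGF-beta after compound addition. %Activity was normalised to no-cell wells (complete cell-killing) and DMSO (no toxicity), and curves were fitted and classified.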
# HTT aggregate – mutant huntingtin aggregation inhibition | AID 1688 | Potency, µM (titrated, usually from 46.1 µM), inactives show top-dose activity change, negative = inhibition, hits mostly inhibitors | actives 1.1% (n = 220,000) | PC12 HttQ103-GFP aggregates, Acumen cytometry, 40 h; also: % is scaled to controls: 0 for no effect and ±100 for the full control effect; nearly all actives have a fitted effect of over 60% in size
#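 Quantitative HTS on tebufenozide-induced (100 nM) PC12 cells stably expressing polyQ103 Huntingtin exon 1–GFP. Reduction of bright GFP aggregates, detected by laser scanning cytometry after lysis, identified actives across the titration.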
# Active calls of the source: *; i = inactive; ? = inconclusive; . = no result shown; [ ] = dose if it differs, or a comment. Calls follow the shape of the dose curve; as a rule, active = well fitted curve in the direction sought with a large enough effect; inconclusive = small, poorly fitted or top-dose-only effect, or another doubt; inactive = no such curve, though single readings can be large; an effect the other way counts as inactive or inconclusive. Potency is read from the fitted curve at half-maximal effect.
SMILES,TGFb SMAD3 inh,ATXN2 expr inh,HTT cytoprotect,ATXN viability,HepG2 viability,HTT aggregate
Cn1ccc(C(=O)NCC2CCC3(CCN(Cc4cc(F)cc(F)c4)CC3)O2)n1 (stereo not drawn),.,.,.,i,.,.
COc1ccc(C(=O)/C=C2/C(=O)Nc3ccccc32)c(OC)c1,13µM*,-13%,.,i,10µM*,.
COc1cccc(-c2coc3ccc(Br)cc3c2=O)c1,.,.,-44%,.,.,.
O=C(N(c1ccccc1)c1ccccc1)N(c1ccccc1)c1ccccc1,16µM*,.,-2%[10 µM],?,-10%,11%[9.22 µM]
Cc1c(C(=O)Nc2ccccc2)oc2c1C(=O)CC(C)(C)C2,-17%,27%,6%,i,-5%,10µM*
COc1ccc(-c2cc(C(F)(F)F)nc(S(=O)(=O)CCCC(=O)Nc3ccccc3C(F)(F)F)n2)cc1OC,2.8µM*,.,.,.,-3%,.
Cc1ccc(N=C(NOCc2ccc(Cl)cc2Cl)c2nonc2N)c(C)c1,16µM*,-37%,10%,i,-45%,?
C=CC[C@H](CC(=O)N(CCO)Cc1ccccc1)C(=O)N[C@@H](COC(=O)[C@@H](CC=C)CC(=O)OC(C)(C)C)Cc1c[nH]c2ccccc12,?,?,.,.,-21%,.
COc1ccc(CN2C(=O)CSCC2=O)cc1OC,-3%,.,.,i,1%,.
C[Si](C)(C)Cl,.,.,-4%,.,.,.
CCc1ccc(CNC(=O)C2CCCN(c3nnc(C)c4c(C)n(-c5ccccc5)nc34)C2)cc1 (stereo not drawn),?,?,.,20µM*,-51%,.
CN(Cc1ccccc1)C(=O)CSc1c2c(nc3ccc(Cl)cc13)CCCC2,?,.,.,.,22µM*,.
COc1ccc(C(=O)N2CCC(c3nc4ccccc4s3)CC2)cc1Cl,8.9µM*,?,.,?,-31%,.
CCc1nc2ccc(C(=O)NCCOc3ccc(OC)cc3)cn2c1N(C)CCCc1ccccc1,14µM*,?,.,?,-46%,.
CCN(CC)c1cc(C)c2cc(NC(=O)c3cc(OC)cc(OC)c3)ccc2n1,?,18µM*,.,.,-27%,.
C[N+]1=C(/C=C/Nc2ccccc2Cl)C(C)(C)c2ccccc21,?,-26%,12%[10 µM],i,-28%,13µM*
CC(=O)c1cccc(NC(=O)CCS(=O)(=O)c2ccc(Br)s2)c1,15%,13%,.,i,-4%,-3%
O=S(=O)(/C=C/c1ccccc1)N1CCC(n2c(C3CCCO3)nc3cccnc32)CC1 (stereo not drawn),.,.,.,i,.,.
OCCNc1ncnc2c1cnn2Cc1ccccc1,0%,5%,.,i,-6%,.
COc1ccc(S(=O)(=O)Cc2ccc(C(=O)N3CCN(c4cc(Cl)ccc4C)CC3)o2)cc1,-14%,?,27%,?,-18%,18µM*
COc1ccc(CCNc2cc(N3CCN(C(=O)c4ccc(C)cc4)CC3)ccc2[N+](=O)[O-])cc1OC,.,.,4%[10 µM],.,.,-10%
CC(C)Cn1c(-c2ccc(S(=O)(=O)N3CCCC3)cc2)csc1=Nc1ccccc1,-22%,-24%,.,i,-5%,.
Cc1cc(C)c(O)c(-c2n[nH]c3c2C(c2cccc(O)c2)N(Cc2ccco2)C3=O)c1 (stereo not drawn),?,-25%,-3%[10 µM],28µM*,-98%,4%[9.22 µM]
OCCNCc1cc(Br)ccc1OCc1ccc(Cl)cc1,?,-11%,-24%,i,-51%,4%
CC(C)(C)[C@H](N)C(=O)N[C@H]1CCC2C3CC=C4C[C@@H](O)CC[C@]4(C)C3CC[C@@]21C (stereo partly drawn),14µM*,?,.,.,-97%,.
SMILES,TGFb SMAD3 inh,ATXN2 expr inh,HTT cytoprotect,ATXN viability,HepG2 viability,HTT aggregate
COc1ccc2nc3cc(Cl)ccc3c(Nc3ccc(O)c(CN4CCN(C)CC4)c3)c2c1,11µM*,?,-1%[10 µM],?,-72%,.
NC(Cc1ccc(C(F)(F)F)cc1)c1csc(NC(=O)Nc2ccccc2Oc2ccccc2)n1 (stereo not drawn),11µM*,-14%,.,.,10µM*,.
Cc1nc2ccccc2c2oc(C(=O)NCc3ccccn3)cc12,12%,-13%,4%,i,-8%,?
Nc1ncnc(Sc2ccccc2)c1[N+](=O)[O-],-26%,28%,34%[10 µM],i,7%,11%
Cn1c(CNc2ccc(C(=N)N)cc2)nc2cc(C(=O)N(CCC(=O)O)c3ccccn3)ccc21,.,7%[25.6 µM],.,.,.,.
CC(C)c1ccc(NC(=O)c2cc(S(=O)(=O)NC3CCCCC3)ccc2F)cc1,?,?,.,?,13µM*,.
c1ccc(CNc2nc(N3CCOc4ccccc43)nc3c2CCCC3)cc1,.,0%,.,.,.,.
CSc1ccc(-c2nc3cnccn3c2Nc2ccc3c(c2)OCO3)cc1,5µM*,5%,-48%,i,-36%,25%[9.22 µM]
Cc1ccc(N(C)S(=O)(=O)c2cc(-c3cnc(C4CC4)o3)ccc2C)cc1,-2%,?,.,i,-9%,.
Cc1cnccc1/C=C/c1ccc(N)cc1,5%,.,.,.,-23%,.
COc1ccc(C(=O)c2cn(Cc3ccc(F)cc3)c3ccc(C)cc3c2=O)cc1,?,?,.,18µM*,-7%,.
COc1cc2c(C#N)c(N3CCOCC3)nc(N)c2c(N)n1,5%,3%,-15%[10 µM],i,-47%,?
O=C(Cn1c(=O)[nH]n(-c2ccccc2)c1=O)N1CCCc2ccccc21,-1%,-37%,-20%[10 µM],?,-1%,1.3µM*
c1ccc(CCc2nnc3n2CCN(Cc2ccc4ccccc4n2)CC3)cc1,.,.,.,i,.,.
